Experimental data reported in PubChem BioAssay (EPA / NIEHS).
Activity calls are given as the source filed them. The calls were made as follows: active = hit-call score of the fitted dose curve at least 0.9, where 1 is the maximum; inactive = score below 0.9.

Biological target: Signal transducer and activator of transcription 3 (Homo sapiens) (UniProt P40763)
Experiment: ATG_STAT3_CIS: Attagene CIS-FACTORIAL HepG2 Assay for human Signal Transducer and Activator of Transcription 3 (STAT3) (AID 2282963)
Conditions: HepG2, Attagene cis-factorial STAT3 reporter transcription; actives raise or lower the signal
Procedure: ATG_CIS is a cell-based, multiplexed-readout assay that uses HepG2, a human liver cell line, with measurements taken at 24 hours after chemical dosing in a 24-well plate.ATG_STAT3_CIS is one of 52 assay component(s) measured or calculated from the ATG_CIS assay. It is designed to make measurements of mRNA induction, a form of inducible reporter, as detected with fluorescence intensity signals by Reverse transcription polymerase chain reaction (RT-PCR) and Capillary electrophoresis technology.Data from the assay component ATG_STAT3_CIS was analyzed into 1 assay endpoint. This assay endpoint, ATG_STAT3_CIS, was analyzed with bidirectional fitting relative to DMSO as the negative control and baseline of activity. Using a type of inducible reporter, measures of mRNA for gain or loss-of-signal activity can be used to understand the reporter gene at the transcription factor-level as they relate to the gene STAT3. Furthermore, this assay endpoint can be referred to as a primary readout, because this assay has produced multiple assay endpoints where this one serves a reporter gene function. To generalize the intended target to other relatable targets, this assay endpoint is annotated to the dna binding intended target family, where the subfamily is stat protein.
Human liver HepG2 cells are transiently transfected with multiple reporter transcription units (MRTUs) in 6-well plates using FuGene 6 reagent (Roche; 3 ml FuGene/1 mg DNA). The MRTU constructs are regulated by a cis-regulating element (promoter). […] A major difference between the CIS and TRANS system is that in CIS activities of endogenous TFs are measured, whereas the TRANS assay evaluates changes in activities of exogenous, chimeric NR-Gal4 proteins. […] At the end of 24 hour incubation, total RNA was isolated using TriZol reagent (Invitrogen). The isolated RNA is then reverse-transcribed using oligo(dT) primer and Mo-MLV reverse transcriptase (Invitrogen) with DNAse I (Ambion) treatment for 30 min. The one-tenth of the produced cDNA was amplified by PCR using Taq DNA polymerase (Invitrogen) and two reporter sequence-specific primers. The PCR products were fluorescently labeled by primer extension with 6-arboxyfluorescein (6-FAM) 5'-labeled reporter sequence-specific primer (2 min at 95 C, 20 s at 68 C and 10 min at 72 C) and these products were digested with 5U of HpaI (New England Biolabs) for 2h at 37 C. The fragments were purified using Qiaquick PCR columns (Qiagen), analyzed on an ABI 3130xL genetic analyzer (Applied Biosystems) with peak positions identified by using a set of X-rhodamine (ROX)-labeled MapMarker1000 molecular weight standards (BioVentures). The raw capillary electrophoresis data was processed using Attagraph software (Attagene).

Sequence of Signal transducer and activator of transcription 3 (Homo sapiens) (P40763 whole entry, looked up): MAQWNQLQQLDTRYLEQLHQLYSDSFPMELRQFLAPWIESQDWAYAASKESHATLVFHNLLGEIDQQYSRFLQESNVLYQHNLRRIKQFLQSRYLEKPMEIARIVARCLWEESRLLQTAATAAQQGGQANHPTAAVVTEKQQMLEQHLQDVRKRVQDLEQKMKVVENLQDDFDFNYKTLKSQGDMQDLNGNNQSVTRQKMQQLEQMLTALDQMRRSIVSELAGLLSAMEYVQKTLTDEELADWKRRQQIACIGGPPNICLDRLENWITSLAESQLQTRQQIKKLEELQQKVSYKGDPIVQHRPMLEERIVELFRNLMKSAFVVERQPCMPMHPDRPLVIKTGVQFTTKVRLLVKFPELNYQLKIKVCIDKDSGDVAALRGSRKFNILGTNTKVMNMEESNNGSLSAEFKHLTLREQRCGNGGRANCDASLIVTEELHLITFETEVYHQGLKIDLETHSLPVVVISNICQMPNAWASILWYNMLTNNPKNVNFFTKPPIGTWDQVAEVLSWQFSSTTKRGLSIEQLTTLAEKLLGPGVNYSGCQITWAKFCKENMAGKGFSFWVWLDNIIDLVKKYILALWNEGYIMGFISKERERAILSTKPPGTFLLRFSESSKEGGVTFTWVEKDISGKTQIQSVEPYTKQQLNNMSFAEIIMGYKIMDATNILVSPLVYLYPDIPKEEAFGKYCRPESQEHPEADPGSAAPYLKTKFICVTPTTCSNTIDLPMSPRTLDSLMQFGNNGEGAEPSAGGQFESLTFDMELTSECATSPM

Structure (SMILES) | outcome | AC50
CCCCCCCCCCCCCC(=O)OCC(O)CO (stereo not given) | inactive | –
c1ccc2[nH]cnc2c1 | inactive | –
COc1ccc(OC)c(N=Nc2c(O)ccc3ccccc23)c1 | inactive | –
CCO/C=C1\N=C(c2ccccc2)OC1=O | inactive | –
COc1cc(CCC(C)=O)ccc1O | inactive | –
CCN(CC)C(=O)N(CC)CC | inactive | –
CC1(C)CCC[C@]2(C)[C@H]3CCO[C@]3(C)CC[C@@H]12 | inactive | –
Oc1c(Cl)cc(Cl)c(Cl)c1Cc1c(O)c(Cl)cc(Cl)c1Cl | inactive | –
COc1ccc(N=Nc2cc(C)c(N=Nc3ccc(S(=O)(=O)O)cc3)cc2OC)cc1 | – | 162 µM (active)
CCc1cc(C(C)(C)C)c(O)c(C(C)(C)C)c1 | inactive | –
CN1CCOCC1 | inactive | –
Cc1[nH]c(=O)c(C#N)cc1-c1ccncc1 | inactive | –
ON=C1CCCCC1 | inactive | –
C[N+](C)(C)CCCCCC[N+](C)(C)C | inactive | –
CC1CCC(C(C)C)C(O)C1 (stereo not given) | inactive | –
Cc1ccc(N)c(S(=O)(=O)O)c1 | inactive | –
CCCC(=O)OC(C)(C)Cc1ccccc1 | inactive | –
COc1ccc(CCN2CCC(Nc3nc4ccccc4n3Cc3ccc(F)cc3)CC2)cc1 | inactive | –
Nc1ccn([C@H]2CS[C@@H](CO)O2)c(=O)n1 | inactive | –
C=CCCCCCCCCCC | inactive | –

Structure (SMILES) | outcome | AC50
CCC(C)c1cc([N+](=O)[O-])cc([N+](=O)[O-])c1OC(=O)OC(C)C (stereo not given) | – | 100 µM (active)
CC(C)C(OC(=O)c1ccccc1)C(C)(C)COC(=O)c1ccccc1 (stereo not given) | inactive | –
COc1ccc(COC(C)=O)cc1 | inactive | –
CCCCCCCC(=O)OCCCCCC | inactive | –
CSCCC=O | inactive | –
CC(C)=CCCC(C)CCOC=O (stereo not given) | inactive | –
CC(C)(N=C=O)c1cccc(C(C)(C)N=C=O)c1 | inactive | –
CCCC(=O)OCCc1ccccc1 | inactive | –
OCC(O)c1ccccc1 (stereo not given) | inactive | –
O=Cc1ccccc1S(=O)(=O)O | inactive | –
O=C1c2ccccc2C(=O)c2c(O)ccc(O)c21 | inactive | –
CN(C)c1cccc(O)c1 | inactive | –
Nc1ccc(Cl)c([N+](=O)[O-])c1 | inactive | –
CN(C)c1ccncc1 | inactive | –
C=CC(C)C#N (stereo not given) | inactive | –
CCN(CCN)c1cccc(C)c1 | inactive | –
CCCCCC(C=O)=Cc1ccccc1 | inactive | –
Cc1ccc(-c2ccccc2)cc1 | inactive | –
CS(C)=O | inactive | –
CN(C)CCOC(C)(c1ccccc1)c1ccccn1 (stereo not given) | inactive | –
